Measured values from PubChem BioAssay AID602410 (Johns Hopkins Ion Channel Center, 2012).
In all, about 340,000 compounds went through this assay and about 2,800 (0.82%) were called active.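 The calls were made as follows: active = B-score under library mean minus 4 SD, starting fluorescence ratio at most library mean plus 5 SD; inactive = the rest.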 The sample as a whole holds a higher share of actives than the screen did.

The molecules below were run against Potassium channel subfamily K member 3 (Homo sapiens) (UniProt O14649) (assay: blockers of TASK1 two-pore potassium channel – CHO cells, FluxOR thallium flux, B-score, primary screen (AID 602410;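 as to B-score: more negative B-score means stronger inhibition of thallium flux through KCNK3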)). Details: CHO-KCNK3 thallium flux, FluxOR fluorescence, at 10 µM; stronger effect = lower value.
Sequence of Potassium channel subfamily K member 3 (Homo sapiens) (O14649 whole entry, looked up): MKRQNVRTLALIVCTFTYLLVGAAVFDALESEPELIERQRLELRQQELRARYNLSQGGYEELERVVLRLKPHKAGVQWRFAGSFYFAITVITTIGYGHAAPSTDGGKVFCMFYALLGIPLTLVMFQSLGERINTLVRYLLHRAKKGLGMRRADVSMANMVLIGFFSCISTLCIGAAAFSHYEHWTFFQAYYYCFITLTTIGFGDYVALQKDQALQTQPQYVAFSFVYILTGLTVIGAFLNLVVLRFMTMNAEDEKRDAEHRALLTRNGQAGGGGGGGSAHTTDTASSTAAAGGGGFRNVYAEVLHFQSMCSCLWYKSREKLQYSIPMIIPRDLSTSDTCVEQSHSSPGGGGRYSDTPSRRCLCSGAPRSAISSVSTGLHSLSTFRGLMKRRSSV

B-score, inactive:
Cc1c(C(=O)NCC2CCCO2)sc2nc(-c3ccccc3)cn12 (stereo unspecified)
CC(C)(C)Nc1nc(-c2ccccn2)nc2ccccc12
CN1CCN(C(=O)/C(=C\c2cccs2)NC(=O)c2cccs2)CC1
CCC1CCCCN1C(=S)NC(=O)c1ccco1 (stereo unspecified)
COc1ccccc1C(=O)NCC(=O)NCCSc1ccc(Br)cc1
CN(C)S(=O)(=O)c1cccc(NC(=O)Cc2ccsc2)c1
CCOC(=O)C1CCCN(C(=O)C2CCN(S(=O)(=O)c3ccc(Cl)c(C(F)(F)F)c3)CC2)C1 (stereo unspecified)
Cc1ccc(O)c(CNc2nc3ccccc3[nH]2)c1
CCCC(=O)Nc1ccccc1N1CCN(C(=O)c2ccccc2)CC1
O=C(Cc1ccc(S(=O)(=O)N2CCOCC2)s1)NCCC(c1ccccc1)c1ccccc1
CCN1CCN(C(=O)Cn2nc(C)n3c(cc4c(OC)cccc43)c2=O)CC1
CC(CC(=O)O)CC(=O)NNC(=O)c1cccc(Br)c1 (stereo unspecified)
N#Cc1c(NC(=O)CCCN2C(=O)c3ccccc3C2=O)oc(-c2ccccc2)c1-c1ccccc1
CCCCc1ccc(NC(=O)NCc2cccnc2)cc1
CCOc1ccc(OCC)c(NC(=O)C2CCN(S(=O)(=O)c3c(C)noc3C)CC2)c1
CC1=C[C@H]2Cc3cc(C)cc(C)c3S(=O)(=O)[C@@H]2C=C1
Cc1ccc(C)c(S(=O)(=O)Nc2cccc(-n3cnnn3)c2)c1
Cc1ccc(SCC(=O)Nc2ccc3c(c2)OCCO3)cc1
Cc1cc(F)ccc1S(=O)(=O)Nc1ccc(C(=O)N(C)Cc2ccco2)cc1
CCOC(=O)c1cccc(NC(=O)C2CCN(c3ncnc4c3nc3n4CCCCC3)CC2)c1
Cc1ccc(OCCC(=O)Nc2ccc(S(=O)(=O)Nc3nccs3)cc2)cc1
CC(c1ccccn1)N(CCN(C)C)C(=S)Nc1ccccc1F (stereo unspecified)
C=CCN1CN(S(=O)(=O)c2ccc(OC)cc2)c2nc3ccccc3nc21
COC(=O)c1ccc(CN2C(=O)NC(c3ccccc3)(c3ccccc3)C2=O)o1
Cc1c(NC(=O)CCC2CCCCC2)cc(C(=O)N2CCOCC2)cc1[N+](=O)[O-]
COc1ccc(C)cc1NC(=O)CNCc1cccs1
COc1ccccc1-n1c(=S)[nH]c2c(sc(=S)n2-c2ccc(C)cc2C)c1=O
Cc1ccc(S(=O)(=O)N2CCN(CC(=O)N/N=C/c3ccc(Br)s3)CC2)cc1
CC(=O)OCC(=O)C1(O)CCC2C3CC(C)C4=CC(=O)CCC4(C)C3C(O)CC21C (stereo unspecified)
O=C(COc1ccc2c(C(F)(F)F)cc(=O)oc2c1)Nc1ccc2c(c1)OCCO2
COc1ccc2c(Cl)c(C(=O)NCc3ccco3)sc2c1
CC1CCN(S(=O)(=O)c2ccc(NC(=O)C3CC(=O)N(c4ccccc4)C3)cc2)CC1 (stereo unspecified)
CC(Sc1nnc(CNC(=O)c2ccccc2F)n1C)C(=O)Nc1nccs1 (stereo unspecified)
CC(C)N1C(=O)N(c2ccccc2)C(C)(O)CC1(C)C (stereo unspecified)
COc1ccc(CN2CCN(C(=O)c3cc(C4CC4)nn3-c3ccccc3)CC2)cc1F
CC(=O)c1c(C)c[nH]c1C
O=C(C(c1ccccc1)c1ccccc1)N1CCN(CC(O)COc2ccccc2)CC1 (stereo unspecified)
CCOc1ccc(Br)cc1S(=O)(=O)Nc1ccc(C(=O)OC(C)C(=O)N(C)c2ccccc2)cc1 (stereo unspecified)
O=C(CCn1nnc2ccccc21)OCC(=O)c1ccc([N+](=O)[O-])cc1
Cc1cccc(NC(=O)c2ccc(S(=O)(=O)N(C)c3ccccc3)cc2)n1
COc1ccc(S(=O)(=O)NCCOc2ccccc2)cc1F
CC(C)C(=O)N1CCN(CCN=CC2=C(O)CC(c3ccco3)CC2=O)CC1 (stereo unspecified)
CCOc1ccc(NC(=O)c2ccccc2NS(C)(=O)=O)cc1
CN(C(=O)Cn1nnc(-c2ccc(F)cc2)n1)C1CCS(=O)(=O)C1 (stereo unspecified)
O=C(O)c1ccccc1C(=O)NC1=NN(c2ccccc2)CC1
Cc1ccc(CS(=O)(=O)CCC(=O)NC2CC2)cc1
O=C(NCc1ccco1)C(=O)c1cn(CC(=O)N2CCCCCC2)c2ccccc12
O=C(NCCc1csc(-c2ccccc2)n1)c1ccccc1F
O=S(=O)(NC1CCCCC1N1CCCCC1)c1ccc(Cl)cc1 (stereo unspecified)
COc1ccc(CCNC(=O)c2ccccc2OCc2ccccc2)cc1
FC(F)(F)c1cccc(Cc2noc(CN3CCC(N4CCCCC4)CC3)n2)c1
Cc1noc(C)c1S(=O)(=O)N(CC(=O)Nc1ccc2c(c1)OCCO2)c1ccc(C(C)C)cc1
CC(C)(C)C(=O)Nc1c(Br)c(C2CC2)nn1-c1ccccc1
O=C(NC1=CC(=O)c2ccccc2C1=O)c1ccccc1
C=CCn1c(SCc2ccc(C(=O)NCCO)cc2)nc2ccccc2c1=O
O=C(NN=C1CCC(=NNC(=O)c2cccnc2)CC1)c1cccnc1
CC(C)N(C(=O)CN1CCN(S(=O)(=O)c2ccc(Br)s2)CC1)C(C)C

B-score, active:
COc1cccc(NC(=O)CN(C)C(=O)/C=C/c2cn(-c3ccccc3)nc2-c2cccs2)c1 -10.7
CC(=O)Nc1cccc(OCC(=O)/C=C2\N(C)c3ccccc3C2(C)C)c1 -8.91
Cc1cccc(C)c1N1CCN(S(=O)(=O)N2CCCCC2)CC1 -11.9
COc1ccc(-c2nc(CCNC(=O)c3ccc(Br)o3)cs2)cc1 -10.2
CCOC(=O)c1cccc(NC(=O)CN(c2ccc(C)cc2)S(=O)(=O)c2c(C)noc2C)c1 -8.84
O=C1c2ccccc2C2=Nc3ccccc3SC(c3ccccc3F)C12 (stereo unspecified) -12.4
O=C(CNCCC1=CCCCC1)Nc1ccccc1N1CCCCCC1 -12.6
Oc1ccc(/C=N/Nc2nc(-c3ccccc3F)nc3ccccc23)c(O)c1 -11
Cc1nc(N2CCN(c3ccccn3)CC2)c2c(C)c(C(=O)Nc3ccc(F)c(Cl)c3)sc2n1 -12
CC(Sc1nc2ccccc2c(=O)n1Cc1ccco1)C(=O)c1ccccc1 (stereo unspecified) -8.93
Cc1cccc(N(Cc2ccccc2)C(=O)c2ccccc2F)c1 -9.35
Cn1nc(-c2ccc(Cl)cc2)c2cc(C(=O)NCc3ccco3)sc21 -13.2
COCCNc1cc(-c2ccccc2)nc2cc(-c3cccc(F)c3)nn12 -8.74
CCn1ncc(Br)c1C(=O)Nc1cc(C)ccc1F -9.47
